High-throughput results (PubChem BioAssay)
TRPML1 inh – qHTS for Inhibitors of the Human Mucolipin Transient Receptor Potential 1 (TRPML1). TRPML1-inducible cells, Ca2+ dye fluorescence, FDSS; active compounds read low; inhibition of EC80 agonist-evoked calcium signal. activity change, negative = inhibition, % (test concentration not listed). 0.02% of 390,000 active. AID 624415, 2012; in the data active means activity change below about -50%; inconclusive means between about -30% and that limit;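 further: stimulus is agonist 54-4 at its EC80 concentration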
Target sequence (Q9GZU1 whole entry, looked up): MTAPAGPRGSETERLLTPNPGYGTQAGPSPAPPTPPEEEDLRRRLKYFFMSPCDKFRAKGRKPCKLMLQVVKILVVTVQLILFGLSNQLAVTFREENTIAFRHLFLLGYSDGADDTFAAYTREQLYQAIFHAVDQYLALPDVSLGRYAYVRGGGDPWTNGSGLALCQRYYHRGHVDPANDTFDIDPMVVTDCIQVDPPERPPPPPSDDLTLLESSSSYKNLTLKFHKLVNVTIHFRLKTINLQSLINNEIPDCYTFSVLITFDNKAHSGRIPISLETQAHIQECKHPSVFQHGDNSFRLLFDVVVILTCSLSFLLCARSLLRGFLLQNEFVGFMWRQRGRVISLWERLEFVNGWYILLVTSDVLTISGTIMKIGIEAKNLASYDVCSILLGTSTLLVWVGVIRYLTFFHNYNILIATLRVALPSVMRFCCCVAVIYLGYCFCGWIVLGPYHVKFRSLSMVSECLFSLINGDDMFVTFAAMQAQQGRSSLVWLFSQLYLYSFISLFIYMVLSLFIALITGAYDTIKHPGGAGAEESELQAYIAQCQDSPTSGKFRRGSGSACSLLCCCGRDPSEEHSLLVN
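Tet-induced TRPML1-DL cells loaded with Ca8 no-wash calcium dye were read kinetically on FDSS. Compound addition was followed by EC80 agonist 54-4 (4 uM final); inhibition was read over 110 s.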
TRHR agonist – qHTS for Small Molecule Agonists and Allosteric Enhancers of Human TRH Receptor: Primary Screen for Agonists; Thyrotropin-releasing hormone receptor (Homo sapiens), P34981; TRHR cells, calcium flux fluo-8, FDSS agonist mode; activation, % at 2 µM; 0.18% of 360,000 active; AID 493084, 2011; in the data active means activation above about 30%
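Read-out: compound-evoked intracellular calcium rise in TRHR cells, fluo-8 dye, kinetic FDSS fluorescence at 1 s/cycle following a 10-cycle baseline. Cells cultured overnight before dye loading (30 min–1.5 h, RT).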
TRPML1 agonist – qHTS for Agonists of the Human Mucolipin Transient Receptor Potential 1 (TRPML1) | activation, % (no concentration beside the values) | 0.12% of 410,000 active | TRPML1-expressing cells, Ca2+ dye fluorescence, FDSS; in the data active means activation above about 50%; inconclusive means mostly about 30% to 49%
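Tetracycline-induced TRPML1-DL cells are seeded and incubated overnight before loading with a no-wash Ca2+ dye and quencher. Agonist activity is taken from the 110 s fluorescence read following compound pin-transfer on an FDSS, before EC80 54-4 challenge.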
KCNH2 WT inh – qHTS for Inhibitors of KCHN2 3.1: Wildtype qHTS. activity change, % at 1.84 µM. Voltage-gated inwardly rectifying potassium channel KCNH2 (Homo sapiens), Q12809. AID 720551, 2013. 0.37% of 340,000 active. U2OS, BacMam KCNH2, thallium flux FluxOr; active compounds read low;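 active means maximum activity change below -70%; inconclusive means maximum activity change between -70% and -50%; inactive means maximum activity change above -50%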
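U2OS cells were transduced with wild-type KCNH2 virus (2.03 x 10^8 / mL) for 4 h at room temperature, then cultured overnight at 37 C. Thallium flux was read with FluxOr dye. Rate constants were normalized to DMSO controls.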
TRHR enhancer – qHTS for Small Molecule Agonists and Allosteric Enhancers of Human TRH Receptor: Primary Screen for Enhancers; Thyrotropin-releasing hormone receptor (Homo sapiens), P34981; TRHR cells, fluo-8 calcium fluorescence, EC20 TRH enhancement; enhancement, % at 2 µM; 0.66% of 360,000 active; in the data active means enhancement above about 30%
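TRHR-expressing cells loaded with fluo-8 calcium dye were read kinetically (ex 480/em 530) during compound addition, then stimulated with an EC20 of TRH (10 nM final). Enhancement of the Gq-mediated intracellular calcium response was scored.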
KCNH2 3.1 inh – qHTS for Inhibitors of KCHN2 3.1: Mutant qHTS; activity change, % (tested at about 1.8 µM); 0.95% of 340,000 active; Potassium voltage-gated channel subfamily H member 2, brain isoform KCNH2 3.1 (human); U2OS KCNH2 3.1, thallium flux FluxOr; active compounds read low;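 active means maximum activity change below -70%; inconclusive means maximum activity change from -70% to -50%; inactive means maximum activity change above -50%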;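 further: thallium influx rate constant from kinetic fluorescence after stimulation buffer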
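Thallium flux read-out: FluxOr dye with Red40 quencher in HBSS/HEPES, 45 min at RT. Rate constants from kinetic reads were normalized to positive and negative DMSO controls. Cells: U2OS virally expressing the 3.1 isoform.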
Numbers stand for hits; i = inactive; ? = inconclusive; nt = no result shown. Shown are actives, neighbours in structure and some others; about 1.7% of the full set was active somewhere.

SMILES | TRPML1 inh | TRHR agonist | TRPML1 agonist | KCNH2 WT inh | TRHR enhancer | KCNH2 3.1 inh
Cc1cc(C)n2ncc(C(=O)NCCc3ccccc3)c2n1 | i | i | i | i | i | i
O=C(NCC1CCCO1)c1ccc(NC(=O)c2cccc(Br)c2)cc1 (centres undefined) | nt | i | nt | i | i | i
CCN1C(=O)c2cccc3c(N)ccc(c23)C1=O | i | 283.7 | i | i | 60.1 | i
CC(C)Cc1nn2c(=O)cc(COC(=O)c3ccccc3NC(=O)c3ccccc3)nc2s1 | -56 | i | i | nt | i | nt
CCN(CC1CCCN(CCc2cccc(F)c2)C1)C(=O)c1cc(C)oc1C (centres undefined) | i | i | i | i | i | i
Cc1cc(N2CCN(C(c3ccccc3)c3ccccc3)CC2)n2ncnc2n1 | i | i | i | i | i | i
S=C(NCCc1ccccc1)N1CCN(C(=S)NCCc2ccccc2)CC1 | i | i | i | i | i | i
COc1ccc(CN2C3CCCC2CC(NC(=O)Nc2cccc(C)c2)C3)cc1 (centres undefined) | i | i | i | -87 | i | -114
Cc1cc2c(s1)c1cnn(Cc3cccc(C(F)(F)F)c3F)c(=O)c1n2C | nt | i | nt | nt | i | nt
CCCCCC(=O)N1C[C@H](n2cc(C3CC3)nn2)[C@@H](O)C[C@@H]1c1ccccc1 | i | nt | i | i | nt | i
Cc1cccc(C)c1NC(=O)C1c2ccccc2OCC(=O)N1CCc1ccccc1 (centres undefined) | nt | nt | i | nt | nt | nt
COc1cccc(C(=O)NC2CC3CCCC(C2)N3CC(=O)Nc2ccccc2)c1 (centres undefined) | i | i | i | i | i | i
CS(=O)(=O)N(CC(=O)Nc1ccccc1C(=O)N1CCCC1)c1cccc([N+](=O)[O-])c1 | i | i | i | i | i | i
O=C(Nc1ccc(Cl)cc1)[C@@H]1[C@@H]2C(=O)N(c3ccc(Cl)cc3)C(=O)[C@@H]2[C@H]2C=CC=NN21 | i | i | i | i | i | -114.3
COc1ccccc1CCNC(=O)Cc1ccc(NC(=O)N2CCSc3ncccc32)cc1 | i | i | i | nt | i | nt
CN(C(=O)c1cc([N+](=O)[O-])ccc1N1CCCC1)C1CCCCC1 | i | i | i | i | i | i
CCOc1ccc(C(=O)Nc2c(C(=O)N3CCC(N4CCCCC4)CC3)oc3ccccc23)cc1 | i | i | i | i | i | i
Clc1ccc(OCCN2CCOCC2)cc1 | i | i | i | i | 36 | i
CCOc1ccc(OCCCCN2CCCC2)cc1 | i | i | i | i | i | i
N#Cc1cccc(CN2CCC(=O)N([C@H](CO)Cc3ccccc3)CC2)c1 | i | i | i | i | i | i
O=C(c1cc(F)ccc1F)N1CCC(N2CCC(C(=O)N3CCCC3)CC2)CC1 | i | i | i | i | i | i
CCC(c1ccccc1)c1nnc(NC(=O)c2ccco2)s1 (centres undefined) | i | i | i | i | i | -117
CCC(=O)Nc1ccnc(-c2cccnc2)n1 | i | i | i | i | i | -108
O=C(Nc1ccccc1N1CCN(C(=O)c2ccc(Cl)cc2)CC1)c1cc(Br)ccc1Cl | i | i | i | -121 | i | -101
COC(=O)C(NS(=O)(=O)CCl)C(C)C (centres undefined) | i | nt | i | nt | nt | nt
SMILES | TRPML1 inh | TRHR agonist | TRPML1 agonist | KCNH2 WT inh | TRHR enhancer | KCNH2 3.1 inh
CS(=O)(=O)N(CC(=O)N1CCc2ccccc2C1)c1ccc(Cl)cc1F | i | i | i | i | i | i
Cc1ccc(C(=O)NC2CCC(C)CC2)s1 (centres undefined) | i | i | i | i | i | i
Brc1ccc[n+](CCC2CCCCC2)c1 | nt | nt | i | nt | nt | nt
Cc1cccc(-c2nc(CN3CCCC(C(=O)NC4CCCC4)C3)c(C)o2)c1 (centres undefined) | i | i | i | i | i | -82
Cc1ccc(/C=C2\CCC3=C2OC(N)=C(C#N)C3c2ccc(C)cc2)cc1 (centres undefined) | i | 68 | ? | ? | i | i
Cc1ccc(NC(=O)CCn2nc(-c3ccccc3)c3ccccc3c2=O)c(C)c1 | i | i | i | nt | i | nt
Nc1c(N=Nc2ccc([N+](=O)[O-])cc2)c(S(=O)(=O)O)cc2cc(S(=O)(=O)O)c(/C=C/c3ccccc3)c(O)c12 | nt | nt | i | nt | nt | nt
O=C(Nc1cc(Cl)ccc1-n1cncn1)C1CC1 | i | i | i | i | i | i
CN(CCCn1ccc(NC(=O)OCc2ccccc2)nc1=O)CCc1ccccn1 | nt | nt | nt | i | nt | -85
OCC1(CCc2ccccc2)CCN(Cc2ccc(OC(F)F)cc2)CC1 | i | i | i | -183 | i | nt
Cc1nc2ccccn2c1C(=O)NNS(=O)(=O)c1ccc(Cl)cc1 | i | i | i | i | 33.0 | i
CCOc1ccc(C(=O)NC(=S)N2CCN(c3ccc(C(F)(F)F)cc3[N+](=O)[O-])CC2)cc1 | i | i | i | ? | i | -70
O=S(=O)(c1ccccc1)N1CCN(c2nc(-c3cccs3)nc3ccccc23)CC1 | nt | i | i | nt | i | nt
COc1ccc(Cn2nnnc2C(c2ccccn2)N2CCN(c3cc(Cl)ccc3C)CC2)cc1 (centres undefined) | i | i | 74 | i | i | i
CC(=O)c1ccc(S(=O)(=O)N2CCN(c3nc(-c4ccccc4)nc4ccccc34)CC2)cc1 | nt | nt | i | nt | nt | nt
CCOc1ccc(NC(=O)CC2C(=O)N(CC)C(=S)N2CCN2CCOCC2)cc1 (centres undefined) | i | i | i | i | i | -88
CCCCCn1ccc(=N)cc1 | i | i | i | i | 36 | i
O=[N+]([O-])c1cccc(-c2nn(-c3ccccc3)cc2CO)c1 | i | i | i | i | i | i
CCOc1ccccc1NC(=O)Cn1c(=O)n(Cc2ccco2)c(=O)c2cccnc21 | i | i | i | nt | 44 | nt
S=C(NCCc1ccccc1)N1CCN(C2CCCCC2)CC1 | i | i | i | i | i | -93
COc1ccc(C2CC(c3ccco3)n3ncnc3N2)cc1 (centres undefined) | i | i | i | i | 37 | i
CC(C)(C)c1ccc(C(=O)N2CCC3(CC2)NCCc2[nH]cnc23)cc1 | i | i | i | i | i | i
